In the library only some 3.9% were active in any assay of this set; here they are far more common.
Mot1-301 SUMO = inhibitors of SUMOylation pathway: yeast Mot1-301 growth rescue. 320,000 tested, 1% active. AID 2716. growth rescue, % at 18.8 µM. S. cerevisiae Mot1-301 growth rescue, ATP luminescence, 38.5C; percent above DMSO median, 100 means doubled;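 active means every valid replicate shows activation above 250% relative to neutral control wells; inactive means the rest, any valid replicate at or below 250%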;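 further: OY570 slx delta 5 strain wells were the positive control but not used for scaling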
ALR inh = human ALR oxidase inhibition via reduced H2O2; purified ALR, DTT oxidation, H2O2 HRP-luminol luminescence; inhibition, % (test concentration not listed); 290,000 tested, 3.8% active;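 active means mean replicate inhibition above about 79%, with every replicate also reaching it, limit read from the data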
Target sequence (P55789 whole entry, looked up): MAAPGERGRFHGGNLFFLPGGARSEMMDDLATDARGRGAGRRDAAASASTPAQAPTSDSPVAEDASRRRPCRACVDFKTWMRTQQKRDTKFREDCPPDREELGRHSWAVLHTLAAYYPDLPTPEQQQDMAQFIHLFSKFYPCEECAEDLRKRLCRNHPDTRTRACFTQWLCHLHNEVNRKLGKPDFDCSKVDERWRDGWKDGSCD
Glyco luc inh = N-linked glycosylation inhibition; 360,000 tested, 0.23% active; D54 ERlucT glycosylation luciferase reporter, 24 h; percent of 100 nM tunicamycin response; AID 588692; reporter increase, % at 12.5 µM;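 active means mean luciferase reporter signal, scaled so untreated is 0 and the glycosylation-blocking control 100, at or above a set limit in every replicate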;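 further: luciferase carries N-glycosylation sites so blocking glycosylation raises the light; 0% = median of neutral control wells and 100% = median of 100 nM tunicamycin wells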
NSD2 inh = inhibitors of human histone methyltransferase NSD2; O96028; NSD2 peptide methylation, AlphaScreen, 120 min; AID 743445; 310,000 tested, 0.54% active; inhibition, % at 12.5 µM; in the data active means inhibition above about 50%
CDK5 p35 inh = inhibitors of human CDK5/p35 kinase | Q00535+Q15078 | Recombinant CDK5/p35, ADP-Glo luminescence, 60 min | inhibition, % at 10 µM | 330,000 tested, 0.01% active;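 active means highest replicate inhibition of at least 50% and at least 75% of replicates reaching 50%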;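 further: plate controls were DMSO neutral control for no effect and GW8510 at 10 µM for full effect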
Casp6 inh = caspase-6 (human) enzyme inhibition; purified caspase-6, Z-VEID-R110 cleavage fluorescence; inhibition, % at 12.5 µM; 350,000 tested, 0.53% active;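 active means mean inhibition across replicates at least about 35%, with every replicate also reaching that limit, limit read from the data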;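 further: 0% = median of neutral control wells and 100% = no fluorescence left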
Target sequence (P55212 24-179 limits assumed): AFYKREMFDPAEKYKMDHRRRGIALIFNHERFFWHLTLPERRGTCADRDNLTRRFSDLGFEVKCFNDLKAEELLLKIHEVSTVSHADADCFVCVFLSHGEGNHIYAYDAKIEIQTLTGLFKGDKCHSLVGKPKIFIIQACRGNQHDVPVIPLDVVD
Target sequence (P55212 194-293 limits assumed): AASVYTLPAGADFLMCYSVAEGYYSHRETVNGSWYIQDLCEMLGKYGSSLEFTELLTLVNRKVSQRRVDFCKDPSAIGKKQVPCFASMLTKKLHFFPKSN
The depositor's hits bear a star; x = no result shown.

SMILES | Mot1-301 SUMO | ALR inh | Glyco luc inh | NSD2 inh | CDK5 p35 inh | Casp6 inh
C=C(C)C(=O)NNc1ccccc1 | -0.5 | 31.0 | 0.9 | -0.7 | 1.1 | -0.7
COc1cc(/C=C2/CCC/C(=C\c3cc(O)c(OC)c(Cl)c3)C2=O)cc(Cl)c1O | 15.5 | 16.2 | 34.7* | 9.2 | 2.3 | x
CCN(CC)c1ccc(CNc2nc3ccccc3n2CC)cc1 | -13.7 | 99.3* | -1.6 | x | -0.7 | -1.2
CCCC(O)(c1ccc(Cl)cc1)C(CN1CCOCC1)c1ccc(Cl)cc1 (centres undefined) | 291.6* | -1.3 | -10.4 | -0.8 | -0.6 | 1.7
Cc1ccc(S(=O)(=O)NN2C(=O)/C(=C/c3cccn3C)SC2=S)cc1 | 17.3 | 97.1* | x | x | x | x
CN(C)c1ccc(/C=N/NC(=O)c2ccccc2)cc1 | -12.0 | x | -2.3 | -2.4 | 3.6 | -0.1
O=C(CSCc1ccco1)c1ccc(Cl)s1 | -12.6 | 98.0* | x | x | x | x
CCCCN(CCCNC(=O)c1c(C)cc(=O)oc1C)c1ccccc1 | -10.7 | 99.1* | -1.5 | 3.6 | -1.6 | x
Cc1ccc(NC2CCCN(C(=O)C3CCCCC3)C2)cc1C (centres undefined) | -9.3 | 98.9* | -0.4 | 8.9 | 0.1 | 1.3
COc1cccc(-c2nc(CS(=O)(=O)CC(=O)N3CCN(C)CC3)c(C)o2)c1 | -1.2 | 97.0* | 2.4 | x | -1.6 | 1.8
COc1ccc(CSC2=NCCN2)cc1Cl | 14.5 | 100.2* | 3.5 | -10.4 | -0.6 | x
CCN1CCN(c2ccc(N=Cc3ccccc3O)cc2)CC1 | 4.3 | 97.6* | 2.6 | 2.7 | 0.5 | -148.6
Cc1nc(SCC(=O)c2ccc(F)cc2)c([N+](=O)[O-])[nH]1 | -8.5 | 93.3* | 0.8 | 3.0 | -1.7 | x
O=C(COC(=O)c1ccc2c(=O)n3c(nc2c1)CCC3)NC1CCS(=O)(=O)C1 (centres undefined) | 169.6 | -5.3 | 0.7 | -1.6 | -1.1 | x
Cc1ccc(C(=O)Nc2ccc(NC(=O)c3ccc(C)o3)cc2)o1 | -12.5 | -8.1 | -1.4 | 0.9 | 0.4 | 0.8
O=C(CSCc1ccccc1)N1CCN(c2ccccc2)CC1 | -3.0 | 98.2* | -1.6 | -2.7 | 0.4 | -1.9
N#Cc1ccccc1OCC(=O)NC1CCCCCC1 | x | x | -5.7 | -1.4 | x | -0.2
O=C(CSc1nc2[nH]c(=O)cc(O)c2s1)Nc1ccc(Cl)c(C(F)(F)F)c1 | -0.9 | 99.1* | 3.1 | 1.6 | 0.0 | -2.3
COc1cc(/C=N/NC(=O)CC2C(=O)NN=C2C)ccc1O (centres undefined) | -2.2 | x | 0.3 | -1.8 | 0.1 | 0.3
C/C(=N\NC(=O)c1ccc(O)cc1)c1ccc(N2CCOCC2)cc1 | 11.3 | 41.5 | 3.4 | -4.4 | -1.7 | 0.2
COc1ccc(-c2cc3ccc(O)cc3oc2=O)cc1 | -23.8 | 14.9 | -4.9 | -8.0 | -0.3 | 3.3
CCOC(=O)N1CCN(C(=O)c2cccc(N3C(=O)NC4CC3(C)Oc3ccc(Cl)cc34)c2)CC1 (centres undefined) | 145.1 | 7.5 | 29.3* | -0.4 | -0.8 | 0.8
Cc1nn(C)cc1CNC(=O)Nc1cccc(Cl)c1 | 347.6* | -4.0 | -0.1 | -5.2 | 1.4 | x
CCOC(=O)c1[nH]c(C)c(C(=O)Nc2ccc(C)c(C)c2)c1C | -11.7 | 17.2 | 10.0 | x | 0.1 | -1.7
COc1cc2c(cc1OC)C(C)N(C(=O)Nc1ccccc1)CC2 (centres undefined) | 6.0 | x | 35.1* | -2.1 | 0.2 | -2.8
SMILES | Mot1-301 SUMO | ALR inh | Glyco luc inh | NSD2 inh | CDK5 p35 inh | Casp6 inh
O=C(Cc1ccccc1)N1CCN=C1SCc1cccc([N+](=O)[O-])c1 | 2.4 | 98.0* | 0.7 | x | 0.1 | 0.4
CN1CCCNc2nc3ccccc3nc21 | -2.9 | 80.0* | 4.4 | -8.9 | -0.3 | -0.3
O=C(NCc1ccc(F)cc1)[C@@H]1N[C@@H]2c3ccc(-c4ccccc4)c(=O)n3C[C@@H]2[C@H]1CO | x | x | x | x | x | -0.1
O=C(O)CCN1C(=O)/C(=C\c2ccc(OCc3ccccc3)c(OCc3ccccc3)c2)SC1=S | -6.7 | -9.1 | 8.2 | 2.6 | 0.1 | 13.3
O=C(/C=C/c1ccccc1)c1cc(Br)ccc(=O)c1O | -21.2 | 47.6 | 6.2 | 6.4 | -1.9 | x
C[C@@H]1CN([C@@H](C)CO)C(=O)c2cc(C#C[C@@H](C)O)cnc2O[C@@H]1CN(C)CC1CCOCC1 | x | x | x | x | x | -6.2
CCOC(=O)C1CCCN(c2c(NCCc3ccccc3)c(=O)c2=O)C1 (centres undefined) | 5.3 | -23.5 | 3.0 | 0.7 | 0.2 | 0.0
Cc1noc(C)c1NC(=O)N[C@H]1CC[C@@H](CCNC(=O)C2CCCC2)O[C@H]1CO | x | x | x | x | x | 1.7
O=C(O)c1ccc(N/N=C2/CCSc3ccc(F)cc32)cc1 | -5.4 | 98.3* | 0.7 | 9.4 | 1.7 | 5.5
CSc1ccc2[nH]c(=O)cc(C)c2c1 | -9.2 | 99.8* | 4.0 | 0.8 | -0.6 | x
CCOC(=O)N1CCN(C(=O)CSCC(=O)Nc2nc(-c3cccs3)cs2)CC1 | -10.6 | 89.6* | 0.5 | 0.7 | 0.9 | x
CCCN(C)C[C@H]1OCCCC[C@@H](C)Oc2ccc(NS(=O)(=O)c3cccs3)cc2C(=O)N([C@@H](C)CO)C[C@@H]1C | x | x | x | x | x | 2.3
COc1ccc(C(=O)NC(=S)NNC(=O)CNC(=O)C2CCCCC2)cc1 | 1.4 | 98.9* | 1.2 | 0.8 | 1.7 | -0.7
COc1ccc(C(=O)Nc2ccc3c(c2)nc(CCNC(C)=O)n3C)cc1 | 13.7 | -5.6 | -1.4 | -13.2 | 4.9 | x
COc1ccc(C2(CNC(=O)c3cc(OC)c(OC)c(OC)c3)CCCC2)cc1OC | x | x | 34.6* | 1.0 | -0.9 | 1.3
COc1ccccc1OCC(=O)Nc1ccc(N2CCOCC2)cc1N1CCOCC1 | -2.2 | 6.5 | -0.4 | 4.0 | 0.8 | -0.8
C[C@@H]1CN([C@@H](C)CO)C(=O)c2cccc(NC(=O)C3CCCCC3)c2O[C@@H]1CN(C)Cc1ccc2c(c1)OCO2 | x | x | x | x | x | 0.6
O=C(CCN1CCCCC1)N[C@H]1CC[C@H](CCNS(=O)(=O)c2ccccc2)O[C@H]1CO | x | x | x | x | x | -0.9
O=c1c(Cl)c(Nc2cccc(Cl)c2)cnn1-c1nc2ccccc2s1 | -2.4 | -22.9 | -14.6 | -0.4 | 0.7 | x
CC(C)(C)c1ccc(CC(=O)N2CCC2(C)C(=O)Nc2cccc3cccnc23)cc1 (centres undefined) | x | x | 0.6 | 0.7 | x | 0.4
COc1ccccc1S(=O)(=O)N[C@H]1CC[C@H](CCNC(=O)C2CCCC2)O[C@H]1CO | x | x | x | x | x | -1.1
CCOC(=O)c1cn(CC)c2cc(N3CCN(C)CC3)c(F)cc2c1=O | -6.4 | -5.6 | 1.2 | 2.5 | -0.8 | 9.1
CCOC(=O)CN1C(=O)S/C(=C\c2ccc(-c3ccc(C(=O)O)c(Cl)c3)o2)C1=O | -5.0 | 55.5 | 1.8 | 37.4 | 0.4 | 48.9*
COc1cc(OC)c2ccc(=O)oc2c1C(CC(=O)N1CCCC1)c1ccc(N(C)C)cc1 (centres undefined) | -5.7 | 99.1* | 0.9 | x | -2.2 | -3.1
CCN1/C(=C2/SC(=S)NC2=O)Sc2ccccc21 | -6.3 | 91.2* | 2.3 | 7.6 | 2.8 | -5.5
CC(C)NC(=O)Nc1ccc2c(c1)C(=O)N([C@@H](C)CO)C[C@H](C)[C@H](CN(C)C(=O)Nc1ccccc1)O2 | x | x | x | x | x | -0.5

Screens: PubChem, Broad Institute
